Among all 330,000 compounds or so, about 1,700 (0.52%) were called active. The entries come from a sample that favours actives as a whole. Unmarked numbers belong to inactive results.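 The calls were made as follows: active = GFP response versus DMSO above a set limit, roughly screen mean plus 3 SD (cut at about 180% in these data); inconclusive = fewer than 70 cells counted for a yeast strain; inactive = the rest.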

The experiment in a line: modulators of MEP2-GFP levels in yeast, primary screen, S. cerevisiae, multiplex flow cytometry, MLPCN library (AID 2016).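 Also: median GFP fluorescence of the barcode-gated MEP2-GFP cells per well.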 The settings on record: S. cerevisiae MEP2-GFP strain, 3 h, at 10 µM, hits give high values, 100% = DMSO control level.
For the compound `CCCCCn1c(=O)[nH]c2cc(C(=O)NCCCN3CCCCC3C)ccc2c1=O` (stereo not drawn), the GFP response vs DMSO was 127%.
As to `O=S(=O)(NCC1CN(S(=O)(=O)c2ccc3c(c2)OCCO3)C1)c1c(F)cccc1F`, the GFP response vs DMSO is 103%.
For `COc1ccc(CNC(=O)CCN2C(=O)c3ccccc3C2=O)cc1`, the GFP response vs DMSO was 96.1%.
Take `CCn1c(=S)[nH]c2sc3c(c2c1=O)CCCCC3`: the GFP response vs DMSO was 106%.
Next, `Cc1cc(C=O)c(C)n1-c1ccc(NC2CCCCC2)c([N+](=O)[O-])c1`: 101%; `COc1ccc2c(c1)C(=C(C#N)C#N)C(=O)N2CCc1ccccc1`: 103%.
With `CCCCNC(=O)C1(O)c2ccccc2NC(=O)N1c1ccc(Cl)cc1` (stereo not drawn), the GFP response vs DMSO is 108%.
As for `CCOc1ccc(CN(Cc2ccco2)C(c2cccs2)c2nnnn2C(C)(C)C)cc1` (stereo not drawn), the figure is 98.9%; as for `O=C(N/N=C/c1cccnc1)c1ccc(NC(=O)c2ccc(F)cc2)cc1`, 99.6%.
With `CCOc1cc(N2CCOCC2)c(OCC)cc1NC(=O)COc1cccc2cccnc12`, the GFP response vs DMSO was 295% [may fluoresce violet] (active).
As for `CCOCc1nnc(NC(=O)CCC2CCCCC2)s1`, the figure is 110%.
Regarding `C=CCC1=C/C(=C\c2c(N)n3nc(CC(=O)N4CCOCC4)sc3nc2=O)C=C(OC)C1=O`, the GFP response vs DMSO is 102%.
Take `COc1ccc(OC)c(NC(=O)CSc2nc(-c3ccccc3)cc(=O)[nH]2)c1`: the GFP response vs DMSO is 107%.
For the compound `COc1c(O)ccc2c1CN1CCc3cc4c(cc3C1C2)OCO4` (stereo not drawn), the GFP response vs DMSO is 205% (active).
Take `OCc1nc(CO)n(Cc2ccccc2)n1`: the GFP response vs DMSO was 276% [may fluoresce violet] (active).
In the case of `CCC1(C)Cc2c(sc3nnn(CC(=O)Nc4ccc(Cl)cc4)c(=O)c23)CO1` (stereo not drawn), the GFP response vs DMSO is 104%.
As for `C=CCN1CC(C)/C(=N\O)CC1C` (stereo not drawn), the GFP response vs DMSO was 93.2%.
Turning to `O=C(Nc1ccccc1Cl)N1CCN(c2ccc3nncn3n2)CC1`, the GFP response vs DMSO is 97.1%.
Regarding `COc1ccc(N2C(=O)CCC(C(=O)N(C)C3CCCCC3)C2c2ccc(OC)c(OC)c2)cc1` (stereo not drawn), the GFP response vs DMSO is 99.1%.
With `COc1ccc(S(=O)(=O)NCC(c2ccco2)N2CCOCC2)cc1` (stereo not drawn), the GFP response vs DMSO was 97.3%.
Regarding `O=C(CC1CCCCC1)NCc1ccc(F)cc1`, the GFP response vs DMSO was 92.1%.
For `Nc1c(C(=O)c2cccs2)sc2nsc(SCCN3CCCCC3)c12`, the GFP response vs DMSO was 221% (active).
On to `CCOC(=O)c1c(CN(C)C)n(-c2ccccc2)c2cc(Br)c(O)cc12`, for which the GFP response vs DMSO was 96.5%.
In the case of `Cc1nn(C)c(C)c1C(C)NC(=O)c1ccc(OC2CCN(Cc3ccccn3)CC2)cc1` (stereo not drawn), the GFP response vs DMSO was 111%.
As to `CC(C)CNC(=S)NC(=O)c1ccc(Cl)cc1`, the GFP response vs DMSO was 100%.
`COc1ccc(/C=N/Nc2ncnc3sc4c(c23)CCCC4)cc1O`: the GFP response vs DMSO was 106%.
Next, `Cc1nccn1CC(=O)N/N=C/c1ccc(O)c(O)c1`: 105%; `Cc1nnc(N(Cc2ccco2)C(=O)c2ccno2)s1`: 99%.
As to `CCC(=C/c1sc2ccc3ccccc3c2[n+]1C)/C=C1\Sc2ccc3ccccc3c2N1C`, the GFP response vs DMSO was 285% (active).
With `CCOC(=O)N1CCN(C(=O)CNC(=O)Cc2ccc(Cl)cc2)CC1`, the GFP response vs DMSO was 106%.
As for `CC(=N\NC(=O)c1cc(Br)ccc1O)/C(=N/O)C(=O)Nc1ccccc1`, the figure is 102%; as for `O=C(c1ccco1)N(Cc1nc2ccccc2c(=O)[nH]1)C1CCCC1`, 271% [may fluoresce violet] (active); as for `COc1cc(CO)c(C2(CO)CCCC2)cc1OC`, 101%.
With `Cc1cc(NS(=O)(=O)c2ccc(NC(=O)c3cccc(OC(F)F)c3)cc2)nc(C)n1`, the GFP response vs DMSO is 92%.
For the compound `COc1cc(CCC(=O)Nc2ccncc2Cl)cc(OC)c1OC`, the GFP response vs DMSO is 101%.
Turning to `Cc1ccc(-c2csc(NC(=O)Cn3[nH]c(=O)c4ccccc4c3=O)n2)cc1`, the GFP response vs DMSO is 102%.
Regarding `O=C(NCc1ccncc1)C1CCN(C(=O)c2cccc(Cl)c2)CC1`, the GFP response vs DMSO was 465% [may fluoresce violet] (active).
In the case of `CCOc1cc(N2CCOCC2)c(OCC)cc1NC(=O)COc1cccc(Cl)c1`, the GFP response vs DMSO was 107%.
`CCCN1C2CCCC1CC(NC(=O)c1cccc(OC)c1)C2` (stereo not drawn): the GFP response vs DMSO was 93.2%.
As for `CCSC1=NCCN1C(=O)c1ccc(S(=O)(=O)N(CC)CC)cc1`, the figure is 106%; as for `CCn1ncc(Br)c1C(=O)Nc1cc(C)ccc1F`, 233% [may fluoresce violet] (active).
Turning to `COc1ccc(C(=O)NC2CC2)cc1OC1CCN(Cc2ccc(SC)cc2)CC1`, the GFP response vs DMSO was 112%.
Next, `Cc1ccc(N(C(=O)CNC(=O)c2ccco2)C(C(=O)NC2CCCC2)c2ccncc2)cc1` (stereo not drawn): 359% [may fluoresce violet] (active); `COc1ccccc1NC(=O)C[n+]1ccccc1`: 108%; `CC(NC(=O)c1cccc2ccccc12)c1ccc2c(c1)CCCC2` (stereo not drawn): 148%.
As for `Cc1cc(C)c(OCCN2CC(C)OC(C)C2)c(Br)c1` (stereo not drawn), the GFP response vs DMSO was 101%.
In the case of `Cc1ccc(C(=O)N/C(=C\c2ccco2)C(=O)N2CCSCC2)cc1C`, the GFP response vs DMSO was 109%.
As to `NC(=O)C1CCN(C(=O)/C(=C/c2ccco2)NC(=O)c2ccccc2)CC1`, the GFP response vs DMSO was 215% [may fluoresce violet] (active).
As for `Cc1cc(C)cc(N(CC(=O)NC2CCCC2)C(=O)CCC(=O)Nc2nccs2)c1`, the figure is 107%; as for `Cc1ccc(S(=O)(=O)c2nnn3c2nc(N2CCN(c4ccccn4)CC2)c2ccccc23)cc1`, 112%.
For `CCc1ccc2nc(N(CCCN(C)C)C(=O)c3ccc4c(c3)OCCO4)sc2c1`, the GFP response vs DMSO was 104%.
Turning to `O=S(=O)(NC1CC1)c1ccc(F)c(F)c1`, the GFP response vs DMSO was 101%.
Consider `CCOc1ccccc1NC(=O)C12CC3CC(C1)CC(c1ccc(C)cc1)(C3)C2`, for which the GFP response vs DMSO was 97.6%.
With `CC(C)(C)c1ccccc1NC(=O)CN1C(=O)NC2(CCCC2)C1=O`, the GFP response vs DMSO was 105%.
For `C[n+]1ccc(/C=C/c2c[nH]c3ccccc23)cc1`, the GFP response vs DMSO was 403% (active).
For `Cc1ccc2c(c1)N(CC(=O)NCCc1ccc(Cl)cc1)C(=O)c1cccnc1O2`, the GFP response vs DMSO was 110%.
`C=CCNC(=O)C12CC3CC(C1)CC(C(=O)NCC=C)(C3)C2`: the GFP response vs DMSO is 106%.
For `CCC1(C)Cc2c(sc3[nH]c(=S)n(Cc4ccccc4)c(=O)c23)CO1` (stereo not drawn), the GFP response vs DMSO is 234% [may fluoresce violet] (active).

The record behind these values is PubChem BioAssay AID2016 (NMMLSC, 2009).
